Reference: PubChem BioAssay
Activity calls are given as the source filed them.

Experiments:
[1] = A549 cell viability effects, profiling panel, calcein-AM fluorescence, 48 h, basal (AID 1162); settings: higher = more signal
[2] = adipocyte viability effects, profiling panel, cell-based, 3T3-L1 adipocytes, calcein-AM fluorescence, 48 h, basal (AID 1163); settings: 3T3-L1 adipocytes viability, higher = more signal
[3] = HepG2 cell viability effects, profiling panel, calcein-AM fluorescence, 48 h, basal (AID 1164); settings: higher = more signal
[4] = MM1S cell viability effects, profiling panel, calcein-AM fluorescence, 48 h, basal (AID 1165); settings: higher = more signal;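 note: viability of MM1S multiple myeloma cells under basal unstimulated conditions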
[5] = basal RPMI8226 viability, no added stimulus, profiling panel, cell-based, calcein-AM fluorescence, 48 h, PK04 Diversity Set (AID 1166); settings: RPMI8226 myeloma viability, higher = more signal;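 note: cells grown under basal conditions without added stimulus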
[6] = basal HepG2 mitochondrial membrane potential changes, profiling panel, cell-based, JC-1 fluorescence, 24 h, 100 nL compound (AID 1167); settings: higher = more signal
[7] = basal 3T3-L1 adipocyte mitochondrial potential changes, profiling panel, cell-based, JC-1 fluorescence, 3T3-L1 adipocytes, 24 h, 100 nL compound (AID 1168); settings: JC-1 mitochondrial fluorescence, higher = more signal, called active from +8 up or from −8 down
[8] = basal RPMI8226 mitochondrial membrane potential changes, profiling panel, cell-based, JC-1 fluorescence, 24 h, 100 nL compound (AID 1169); settings: RPMI8226 myeloma, JC-1 mitochondrial potential fluorescence, higher = more signal
[9] = basal MM1S mitochondrial membrane potential changes, profiling panel, cell-based, JC-1 fluorescence, 24 h, 100 nL compound (AID 1170); settings: higher = more signal
[10] = A549 lung cancer cell viability effects, profiling panel, resazurin fluorescence, 24 h, PK04 Diversity Set (AID 1171); settings: higher = more signal, called active from +8 up or from −8 down
Note: test concentration not given here.

| Compound | z-score [1] | z-score [2] | z-score [3] | z-score [4] | z-score [5] | z-score [6] | z-score [7] | z-score [8] | z-score [9] | z-score [10] |
| --- | --- | --- | --- | --- | --- | --- | --- | --- | --- | --- |
| NC(=O)NCC#Cc1ccc2c(c1)[C@]1(C(=O)N2)[C@H](c2ccccc2OCCO)N2[C@H](c3ccccc3)[C@H](c3ccccc3)OC(=O)[C@H]2[C@@H]1C(=O)O | -0.371 | -0.161 | -1.06 | -0.253 | 0.713 | -0.716 | 0.485 (inactive) | 0.689 | -0.394 | 1.73 (inactive) |
| CCOC(=O)C[C@H]1[C@H](OC(=O)Cc2ccc3c(c2)OCO3)[C@@H](NC(=O)c2ccc3ccccc3n2)c2cc(OCCCO)ccc2N1C(=O)c1ccccc1 | 0.776 | 0.288 | 0.731 | 0.26 | -1.09 | 2.52 | 0.0925 (inactive) | -0.169 | -1.07 | 0.231 (inactive) |
| CO[C@H]1O[C@H](CO)[C@@H](OC(=O)Nc2ccccc2)[C@H](OC(=O)c2cc3ccccc3[nH]2)[C@H]1OC(=O)c1cc2ccccc2[nH]1 | -0.14 | 0.544 | 0.131 | -0.294 | -0.939 | 1.12 | 2.46 (inactive) | -0.766 | -0.61 | -2.51 (inactive) |
| CC(CO)N1C(=O)[C@]2(C)C3C(=O)OCCC/C=C\[C@H]3OC23C=CCN(c2ccc(Cl)cc2)C(=O)[C@@H]13 (stereo not given in full) | 0.592 | -0.329 | 0.94 | 1.77 | 0.202 | 1.19 | 0.204 (inactive) | -0.765 | -0.302 | -0.0794 (inactive) |
| C=CCC(OC(C)=O)[C@@H]1[C@@H](N(Cc2ccc(-c3cccc(C(F)(F)F)c3)o2)C(=O)Cc2ccc(OC)cc2)c2cc(OCCCO)ccc2N1C(=O)c1ccc(-c2ccccc2)cc1 (stereo not given in full) | 0.095 | 0.647 | 0.926 | -0.681 | -1.93 | 3.55 | -0.645 (inactive) | 0.498 | 0.504 | -1.71 (inactive) |
| COCCCNC(=O)[C@@]1(CCC(=O)OC(C)(C)C)N=C(c2ccc(OCCCO)cc2)O[C@H]1c1ccccc1N=[N+]=[N-] | 0.618 | 0.251 | 0.977 | -1.21 | -1.16 | 1.74 | 3.98 (inactive) | -1.15 | -0.386 | 1.38 (inactive) |
| CC(CO)N1C(=O)[C@@H]2[C@H]3C(=O)OCC=C[C@H]3OC23C=CCN(Cn2nnc4ccccc42)C(=O)[C@@H]13 (stereo not given in full) | -0.671 | -0.948 | -0.907 | 0.07 | -0.637 | -1.23 | -0.529 (inactive) | 0.241 | -0.226 | -0.382 (inactive) |
| CC(C)c1ccc(NN2C(C(O)c3ccc(F)cc3)C=CC3C(=O)N(c4ccccc4)C(=O)C32)cc1 (stereo not given) | 0.394 | -1.37 | 0.747 | -1.12 | -1.46 | -1.18 | -0.382 (inactive) | 0.282 | -0.958 | -0.12 (inactive) |
| NCCCCCNC(=O)[C@H]1C[C@H]2C(=O)N3CCC[C@H]3C(=O)N2[C@H]1c1cccc(OCCO)c1 | -0.173 | 0.101 | -0.816 | -1.53 | -0.881 | 0.37 | 0.13 (inactive) | 0.113 | -0.503 | -0.845 (inactive) |
| CCCCCN1CC=CC23O[C@@H]4/C=C\CCCOC(=O)C4[C@H]2C(=O)N(C(C)CO)[C@@H]3C1=O (stereo not given in full) | 0.327 | -0.0628 | -0.0728 | 1.16 | 0.15 | 0.37 | 0.0667 (inactive) | 1.08 | -1.13 | 0.423 (inactive) |
| CCCCCCCCCC(O)C1C=CC2C(=O)N(c3ccccc3)C(=O)C2N1Nc1cc(OC)c(OC)c(OC)c1 (stereo not given) | -1.07 | 0.614 | -0.777 | -3.83 | -4.07 | -0.0684 | 0.783 (inactive) | -0.994 | -1.21 | -1.58 (inactive) |
| C#Cc1cc2ccccc2oc1=O | -1.35 | -1.04 | -0.651 | -0.932 | -0.414 | -1.5 | 0.272 (inactive) | 0.923 | -0.99 | -0.629 (inactive) |
| COCCOC(=O)N1C(=O)[C@@]2(c3cc(C#CCNC(N)=O)ccc31)[C@H](C(N)=O)[C@H]1C(=O)O[C@H](c3ccccc3)[C@H](c3ccccc3)N1[C@@H]2c1ccccc1OCCO | 0.533 | 0.0371 | -0.362 | -1.24 | 0.458 | -2.02 | -0.278 (inactive) | -0.159 | 0.244 | 0.291 (inactive) |
| COC(=O)[C@@]1(Cc2ccc(OC)cc2)[C@H]2c3cc(C(=O)N4CCCC4)n(CCO)c3C[C@H]2CN1C(=O)c1ccccc1 | -0.832 | 0.929 | 0.519 | -1.25 | -0.974 | 1.59 | -1.55 (inactive) | 0.506 | -1.35 | -1.07 (inactive) |
| C=CCC(OC(C)=O)[C@@H]1[C@@H](N(Cc2ccc(-c3cccc(C(F)(F)F)c3)o2)C(=O)c2ccc(-c3ccccc3)cc2)c2cc(OCCCO)ccc2N1C(=O)Cc1ccc2ccccc2c1 (stereo not given in full) | -0.713 | 1.22 | 0.374 | 0.502 | -1.15 | 1.66 | 0.437 (inactive) | -0.807 | 0.0299 | 0.378 (inactive) |
| CCCCC(CC)C(O)C1C=CC2C(=O)N(c3ccccc3)C(=O)C2N1Nc1ccc(C#N)cc1 (stereo not given) | 1.99 | -0.494 | 2.34 | 0.0084 | 0.368 | -1.31 | -1.61 (inactive) | 0.0604 | -0.679 | 0.857 (inactive) |

| Compound | z-score [1] | z-score [2] | z-score [3] | z-score [4] | z-score [5] | z-score [6] | z-score [7] | z-score [8] | z-score [9] | z-score [10] |
| --- | --- | --- | --- | --- | --- | --- | --- | --- | --- | --- |
| CC(C)N1C(=O)C[C@@](C(=O)O)(c2ccc([N+](=O)[O-])cc2)[C@H]1c1ccc(CO)cc1 | 2.22 | -0.246 | 0.74 | 0.389 | 1.1 | 1.52 | 0.546 (inactive) | -0.108 | 0.435 | -0.602 (inactive) |
| Cc1ccc(S[C@]2(C(=O)O)CC(=O)N(C3CCCCC3)[C@@H]2c2ccc(CO)cc2I)cc1 | -0.756 | 0.505 | -0.561 | -2.64 | -2.13 | -1.1 | -0.343 (inactive) | -0.278 | 0.0653 | 0.808 (inactive) |
| O=C1N(Cc2ccccc2)c2ccccc2C[C@]12N=C(c1ccc(OCCCO)cc1)O[C@@H]2c1ccccc1 | -1.25 | -0.372 | -3.54 | -2.32 | -3.88 | -1.05 | 0.162 (inactive) | -1.22 | -2.58 | -2.07 (inactive) |
| COC(=O)c1c(CC[C@@H](CO)NC(=O)N[C@@H](C)Cn2cc(-c3ccccn3)nn2)oc(C(C)=O)c1C(=O)OC | -0.495 | 0.526 | -0.239 | 0.226 | -0.858 | -0.182 | -0.857 (inactive) | -0.181 | -0.0849 | -1.38 (inactive) |
| CCOC(=O)C[C@H]1[C@H](OC(=O)c2ccccc2-c2ccccc2)[C@@H](NC(=O)c2ccc3ccccc3c2)c2cc(OCCCO)ccc2N1C(=O)c1ccccc1 | 0.065 | 0.257 | -0.336 | -0.306 | -0.604 | 0.579 | 0.633 (inactive) | -0.25 | 0.171 | -0.385 (inactive) |
| O=C1O[C@H](c2ccccc2)[C@H](c2ccccc2)N2[C@H]1[C@@H](C(=O)O)[C@]1(C(=O)Nc3ccc(C#CCCO)cc31)[C@H]2c1ccccc1OCCO | -0.0678 | 1.32 | -0.187 | 0.0409 | -0.353 | -0.892 | -0.426 (inactive) | -0.616 | 0.884 | -0.0294 (inactive) |
| CCOC(=O)C[C@H]1[C@H](OC(=O)c2cc3ccccc3oc2=O)[C@@H](NC(=O)c2ccc3ccccc3n2)c2cc(OCCCO)ccc2N1C(=O)Cc1ccc(OC)cc1 | 0.308 | 0.499 | -0.355 | 0.765 | -0.946 | 0.492 | -0.362 (inactive) | 0.498 | -0.423 | 0.711 (inactive) |
| CCCC[C@@H](O)C1=C(COc2ccccc2)C[C@H]2C(=O)N(Cc3ccccc3)C(=O)[C@H]2[C@H]1CO | 0.553 | -0.0277 | 0.913 | -0.189 | 0.0172 | 1.17 | 0.0746 (inactive) | -1.06 | -0.172 | -0.0959 (inactive) |
| CCCCCC1=C2CNC(C)(C(=O)OC)C=C2C(C)C1=O (stereo not given) | -1.23 | -0.0708 | -1.29 | -0.865 | -0.467 | -1.71 | -1.22 (inactive) | 0.782 | -0.362 | -0.722 (inactive) |
| NC(=O)NCC#Cc1ccc2c(c1)[C@]1(C(=O)N2)[C@H](c2ccccc2OCCO)N2[C@H](c3ccccc3)[C@H](c3ccccc3)OC(=O)[C@H]2[C@@H]1C(=O)NC[C@H](O)c1ccccc1 | 1.2 | 0.37 | -0.13 | 0.493 | 0.865 | -0.159 | 0.43 (inactive) | 0.208 | 0.359 | 0.635 (inactive) |
| Cn1cccc1C(O)C1C=CC2C(=O)N(c3ccccc3)C(=O)C2N1Nc1ccccc1 (stereo not given) | -0.514 | -1.86 | 0.316 | -0.615 | -0.244 | -1.3 | -0.96 (inactive) | -0.509 | -1.32 | -0.386 (inactive) |
| COc1cc(OC)c(C(O)C2C=CC3C(=O)N(Cc4ccccc4)C(=O)C3N2n2cnnc2)cc1Br (stereo not given) | -0.407 | 0.767 | -0.161 | -0.125 | -0.0145 | -0.769 | 0.771 (inactive) | -0.345 | -0.395 | -0.963 (inactive) |
| CCOC(=O)C1=CC[C@@H](c2ccccc2F)N(S(=O)(=O)c2ccc(C)cc2)[C@H]1c1ccccc1 | -0.982 | -0.815 | -0.244 | -1.47 | -0.413 | 2.25 | -1.35 (inactive) | -0.0368 | -1.24 | 2.12 (inactive) |
| CCC#CCN(Cc1ccccc1Br)[C@H](/C=C/C1CC1)[C@@H](O)Cc1ccccc1 | -0.382 | 0.929 | -0.713 | -2.23 | -3.31 | -1.28 | -0.611 (inactive) | -0.774 | -1.39 | 2.76 (inactive) |
| C=C[C@@H](CO)N(Cc1ccc(OC)cc1)S(=O)(=O)c1ccc(Br)cc1 | 1.49 | 0.773 | 0.349 | 1.39 | 0.613 | 0.622 | 2.05 (inactive) | 0.359 | -0.159 | 1.23 (inactive) |
